# Over roughly 16,000 sequences, “rpm ratio (pull-down/input)” has its median near 0.94; the highest 2% begin near 1.7. What follows is part of a selection rich in the highest values, with near analogues and random picks from the rest.
# Molecular target: T1, MBP-FoxP1dN (Mus musculus, UniProt P58462 326-579)
# T1 sequence: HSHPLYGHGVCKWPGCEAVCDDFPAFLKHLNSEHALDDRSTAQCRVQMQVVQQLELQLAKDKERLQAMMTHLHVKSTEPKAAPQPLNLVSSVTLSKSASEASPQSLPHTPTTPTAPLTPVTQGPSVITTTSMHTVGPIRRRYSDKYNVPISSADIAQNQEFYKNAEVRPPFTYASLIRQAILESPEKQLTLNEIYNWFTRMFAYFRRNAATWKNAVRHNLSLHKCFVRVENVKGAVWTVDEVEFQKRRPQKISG
# Assay: PD-seq (MBP pull-down with sequencing); 20 mM Tris-HCl pH 7.5, 100 mM NaCl, 1.5 mM MgCl2, 0.4 uM protein, 0.1 uM dsDNA library, 30 min, room temperature, amylose pull-down; high values mean tight binding
# Conditions: protein: recombinant; tags: His6-MBP; chain copies: 2; dsDNA, one strand shown
# Method in brief: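 Binding is given as reads-per-million enrichment, pull-down over input, with replicates pooled. The bait was an N-terminus-lacking mouse FoxP3 or FoxP1 fragment with a His6-MBP tag, expressed in E. coli and used at 0.4 µM with 0.1 µM Klenow-filled degenerate double-stranded DNA library for 30 min at room temperature in Tris pH 7.5 buffer with NaCl and MgCl2. Amylose resin pull-down with three washes was followed by proteinase K release, PCR barcoding and Illumina sequencing.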
row,Sequence,binding signal
1,GATGATTGTTCTCCCAGCTGATGAATTGCTGCTGTCGAGTAAACAAATTTTCCTAATCTTTCTGTTCAAGCGCCATCTAC,1.29 RPM ratio (pull-down/input)
2,GATGATTGTTCTCCCAGCTGATGAATTAAAATATTCGAGTAAACAAATTTTCCTAATCTTTCTGTTCAAGCGCCATCTAC,1.1 RPM ratio (pull-down/input)
3,GATGATTGTTCTCCCAGCTGATGAATTTCCTGCGTCGAGTAAACAAATTTTCCTAATCTTTCTGTTCAAGCGCCATCTAC,0.938 RPM ratio (pull-down/input)
4,GATGATTGTTCTCCCAGCTGATGAATTTCCGAGGTCGAGTAAACAAATTTTCCTAATCTTTCTGTTCAAGCGCCATCTAC,0.721 RPM ratio (pull-down/input)
5,GATGATTGTTCTCCCAGCTGATGAATTTTACTGGTCGAGTAAACAAATTTTCCTAATCTTTCTGTTCAAGCGCCATCTAC,0.796 RPM ratio (pull-down/input)
6,GATGATTGTTCTCCCAGCTGATGAATTCGTTTATTCGAGTAAACAAATTTTCCTAATCTTTCTGTTCAAGCGCCATCTAC,1.25 RPM ratio (pull-down/input)
7,GATGATTGTTCTCCCAGCTGATGAATTGGAAGCGTCGAGTAAACAAATTTTCCTAATCTTTCTGTTCAAGCGCCATCTAC,0.893 RPM ratio (pull-down/input)
8,GATGATTGTTCTCCCAGCTGATGAATTAGATTTATCGAGTAAACAAATTTTCCTAATCTTTCTGTTCAAGCGCCATCTAC,1.13 RPM ratio (pull-down/input)
9,GATGATTGTTCTCCCAGCTGATGAATTGGTGCATTCGAGTAAACAAATTTTCCTAATCTTTCTGTTCAAGCGCCATCTAC,1.35 RPM ratio (pull-down/input)
10,GATGATTGTTCTCCCAGCTGATGAATTGATATTTTCGAGTAAACAAATTTTCCTAATCTTTCTGTTCAAGCGCCATCTAC,2.4 RPM ratio (pull-down/input)
11,GATGATTGTTCTCCCAGCTGATGAATTTTGTATTTCGAGTAAACAAATTTTCCTAATCTTTCTGTTCAAGCGCCATCTAC,1.42 RPM ratio (pull-down/input)
12,GATGATTGTTCTCCCAGCTGATGAATTATTGATTTCGAGTAAACAAATTTTCCTAATCTTTCTGTTCAAGCGCCATCTAC,1.72 RPM ratio (pull-down/input)
13,GATGATTGTTCTCCCAGCTGATGAATTCTGTATATCGAGTAAACAAATTTTCCTAATCTTTCTGTTCAAGCGCCATCTAC,1.67 RPM ratio (pull-down/input)
14,GATGATTGTTCTCCCAGCTGATGAATTCATCGCCTCGAGTAAACAAATTTTCCTAATCTTTCTGTTCAAGCGCCATCTAC,0.873 RPM ratio (pull-down/input)
15,GATGATTGTTCTCCCAGCTGATGAATTGTTGTCGTCGAGTAAACAAATTTTCCTAATCTTTCTGTTCAAGCGCCATCTAC,2.33 RPM ratio (pull-down/input)
16,GATGATTGTTCTCCCAGCTGATGAATTATTTGTGTCGAGTAAACAAATTTTCCTAATCTTTCTGTTCAAGCGCCATCTAC,2.12 RPM ratio (pull-down/input)
17,GATGATTGTTCTCCCAGCTGATGAATTTGTGTATTCGAGTAAACAAATTTTCCTAATCTTTCTGTTCAAGCGCCATCTAC,1.98 RPM ratio (pull-down/input)
18,GATGATTGTTCTCCCAGCTGATGAATTGTAAACATCGAGTAAACAAATTTTCCTAATCTTTCTGTTCAAGCGCCATCTAC,2.78 RPM ratio (pull-down/input)
19,GATGATTGTTCTCCCAGCTGATGAATTTTATATATCGAGTAAACAAATTTTCCTAATCTTTCTGTTCAAGCGCCATCTAC,1.11 RPM ratio (pull-down/input)
20,GATGATTGTTCTCCCAGCTGATGAATTGTTTATATCGAGTAAACAAATTTTCCTAATCTTTCTGTTCAAGCGCCATCTAC,2.47 RPM ratio (pull-down/input)
21,GATGATTGTTCTCCCAGCTGATGAATTGACTAGTTCGAGTAAACAAATTTTCCTAATCTTTCTGTTCAAGCGCCATCTAC,1.08 RPM ratio (pull-down/input)
22,GATGATTGTTCTCCCAGCTGATGAATTGTCGTATTCGAGTAAACAAATTTTCCTAATCTTTCTGTTCAAGCGCCATCTAC,1.14 RPM ratio (pull-down/input)
23,GATGATTGTTCTCCCAGCTGATGAATTTATTGCATCGAGTAAACAAATTTTCCTAATCTTTCTGTTCAAGCGCCATCTAC,1.62 RPM ratio (pull-down/input)

row,Sequence,binding signal
1,GATGATTGTTCTCCCAGCTGATGAATTCCGACCATCGAGTAAACAAATTTTCCTAATCTTTCTGTTCAAGCGCCATCTAC,0.869 RPM ratio (pull-down/input)
2,GATGATTGTTCTCCCAGCTGATGAATTTGCTGGGTCGAGTAAACAAATTTTCCTAATCTTTCTGTTCAAGCGCCATCTAC,0.859 RPM ratio (pull-down/input)
3,GATGATTGTTCTCCCAGCTGATGAATTACAAGGTTCGAGTAAACAAATTTTCCTAATCTTTCTGTTCAAGCGCCATCTAC,1.09 RPM ratio (pull-down/input)
4,GATGATTGTTCTCCCAGCTGATGAATTACGTAGTTCGAGTAAACAAATTTTCCTAATCTTTCTGTTCAAGCGCCATCTAC,1.02 RPM ratio (pull-down/input)
5,GATGATTGTTCTCCCAGCTGATGAATTATTCTGGTCGAGTAAACAAATTTTCCTAATCTTTCTGTTCAAGCGCCATCTAC,1.04 RPM ratio (pull-down/input)
6,GATGATTGTTCTCCCAGCTGATGAATTATACAGTTCGAGTAAACAAATTTTCCTAATCTTTCTGTTCAAGCGCCATCTAC,1.18 RPM ratio (pull-down/input)
7,GATGATTGTTCTCCCAGCTGATGAATTAATTCAATCGAGTAAACAAATTTTCCTAATCTTTCTGTTCAAGCGCCATCTAC,0.961 RPM ratio (pull-down/input)
8,GATGATTGTTCTCCCAGCTGATGAATTCCTATTATCGAGTAAACAAATTTTCCTAATCTTTCTGTTCAAGCGCCATCTAC,1.33 RPM ratio (pull-down/input)
9,GATGATTGTTCTCCCAGCTGATGAATTCCCTGTTTCGAGTAAACAAATTTTCCTAATCTTTCTGTTCAAGCGCCATCTAC,0.907 RPM ratio (pull-down/input)
10,GATGATTGTTCTCCCAGCTGATGAATTGGTATTCTCGAGTAAACAAATTTTCCTAATCTTTCTGTTCAAGCGCCATCTAC,1.02 RPM ratio (pull-down/input)
11,GATGATTGTTCTCCCAGCTGATGAATTGACGCTTTCGAGTAAACAAATTTTCCTAATCTTTCTGTTCAAGCGCCATCTAC,1.33 RPM ratio (pull-down/input)
12,GATGATTGTTCTCCCAGCTGATGAATTTTGTTTGTCGAGTAAACAAATTTTCCTAATCTTTCTGTTCAAGCGCCATCTAC,2.66 RPM ratio (pull-down/input)
13,GATGATTGTTCTCCCAGCTGATGAATTATTGTTGTCGAGTAAACAAATTTTCCTAATCTTTCTGTTCAAGCGCCATCTAC,3.22 RPM ratio (pull-down/input)
14,GATGATTGTTCTCCCAGCTGATGAATTCGGTAAATCGAGTAAACAAATTTTCCTAATCTTTCTGTTCAAGCGCCATCTAC,1.22 RPM ratio (pull-down/input)
15,GATGATTGTTCTCCCAGCTGATGAATTCAACACATCGAGTAAACAAATTTTCCTAATCTTTCTGTTCAAGCGCCATCTAC,1.3 RPM ratio (pull-down/input)
16,GATGATTGTTCTCCCAGCTGATGAATTTGTGTACTCGAGTAAACAAATTTTCCTAATCTTTCTGTTCAAGCGCCATCTAC,2.09 RPM ratio (pull-down/input)
17,GATGATTGTTCTCCCAGCTGATGAATTTTGAACTTCGAGTAAACAAATTTTCCTAATCTTTCTGTTCAAGCGCCATCTAC,0.94 RPM ratio (pull-down/input)
18,GATGATTGTTCTCCCAGCTGATGAATTCTTTGTGTCGAGTAAACAAATTTTCCTAATCTTTCTGTTCAAGCGCCATCTAC,1.06 RPM ratio (pull-down/input)
19,GATGATTGTTCTCCCAGCTGATGAATTTGTAATGTCGAGTAAACAAATTTTCCTAATCTTTCTGTTCAAGCGCCATCTAC,1.26 RPM ratio (pull-down/input)
20,GATGATTGTTCTCCCAGCTGATGAATTCTAAAGATCGAGTAAACAAATTTTCCTAATCTTTCTGTTCAAGCGCCATCTAC,0.85 RPM ratio (pull-down/input)
21,GATGATTGTTCTCCCAGCTGATGAATTATTTTATTCGAGTAAACAAATTTTCCTAATCTTTCTGTTCAAGCGCCATCTAC,1.22 RPM ratio (pull-down/input)
22,GATGATTGTTCTCCCAGCTGATGAATTGTATTAGTCGAGTAAACAAATTTTCCTAATCTTTCTGTTCAAGCGCCATCTAC,1.3 RPM ratio (pull-down/input)

# Reference: publication PMC12820563, “FoxP3 forms a head-to-head dimer in vivo and stabilizes its multimerization on adjacent microsatellites”
